Data from the supplement of paper PMC12067093, “Discovery and optimisation of a covalent ligand for TRIM25 and its application to targeted protein ubiquitination” (Chemical Science, 2025).
About 21,000 targets were measured; listed, in parts, are those with the largest changes and a random draw of the rest.

Compound: CC1Cc2ccccc2N1C(=O)C1CCCN(C1)C(=O)CCl (mixture of isomers) [TRIM25 ligand 11 (diastereomer mixture)]
Experiment: probe-labelled cysteine peptide fold change vs DMSO (competition) (log2 fold change); higher = less target engagement (more negative = stronger competition)
Conditions: THP-1, incubation time: 4 h
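Further: competitive chemoproteomic profiling in live THP-1 cells with an iodoacetamide desthiobiotin (IA-DTB) probe, comparing probe-labelled peptide intensities in compound-treated cells against DMSO-treated controls.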

Sequence of UniProt Q5VV52 (Q5VV52 whole entry, looked up): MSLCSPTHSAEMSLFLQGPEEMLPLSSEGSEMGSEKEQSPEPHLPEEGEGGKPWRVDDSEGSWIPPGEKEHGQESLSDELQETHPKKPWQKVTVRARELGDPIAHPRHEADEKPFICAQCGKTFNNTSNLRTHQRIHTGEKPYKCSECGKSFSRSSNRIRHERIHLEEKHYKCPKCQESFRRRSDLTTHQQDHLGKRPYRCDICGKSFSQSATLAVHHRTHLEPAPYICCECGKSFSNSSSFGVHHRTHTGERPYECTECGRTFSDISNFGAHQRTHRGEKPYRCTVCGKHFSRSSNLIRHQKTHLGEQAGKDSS
Sequence of UniProt Q8TCF1 (Q8TCF1 whole entry, looked up): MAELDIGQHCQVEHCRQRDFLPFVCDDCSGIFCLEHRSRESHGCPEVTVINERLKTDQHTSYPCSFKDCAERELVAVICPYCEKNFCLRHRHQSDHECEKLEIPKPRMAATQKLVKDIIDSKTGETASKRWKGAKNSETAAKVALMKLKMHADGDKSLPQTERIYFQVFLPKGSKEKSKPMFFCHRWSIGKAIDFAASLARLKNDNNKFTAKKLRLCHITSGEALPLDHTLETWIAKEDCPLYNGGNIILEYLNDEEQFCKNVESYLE
Sequence of UniProt Q9P2E3 (Q9P2E3 whole entry, looked up): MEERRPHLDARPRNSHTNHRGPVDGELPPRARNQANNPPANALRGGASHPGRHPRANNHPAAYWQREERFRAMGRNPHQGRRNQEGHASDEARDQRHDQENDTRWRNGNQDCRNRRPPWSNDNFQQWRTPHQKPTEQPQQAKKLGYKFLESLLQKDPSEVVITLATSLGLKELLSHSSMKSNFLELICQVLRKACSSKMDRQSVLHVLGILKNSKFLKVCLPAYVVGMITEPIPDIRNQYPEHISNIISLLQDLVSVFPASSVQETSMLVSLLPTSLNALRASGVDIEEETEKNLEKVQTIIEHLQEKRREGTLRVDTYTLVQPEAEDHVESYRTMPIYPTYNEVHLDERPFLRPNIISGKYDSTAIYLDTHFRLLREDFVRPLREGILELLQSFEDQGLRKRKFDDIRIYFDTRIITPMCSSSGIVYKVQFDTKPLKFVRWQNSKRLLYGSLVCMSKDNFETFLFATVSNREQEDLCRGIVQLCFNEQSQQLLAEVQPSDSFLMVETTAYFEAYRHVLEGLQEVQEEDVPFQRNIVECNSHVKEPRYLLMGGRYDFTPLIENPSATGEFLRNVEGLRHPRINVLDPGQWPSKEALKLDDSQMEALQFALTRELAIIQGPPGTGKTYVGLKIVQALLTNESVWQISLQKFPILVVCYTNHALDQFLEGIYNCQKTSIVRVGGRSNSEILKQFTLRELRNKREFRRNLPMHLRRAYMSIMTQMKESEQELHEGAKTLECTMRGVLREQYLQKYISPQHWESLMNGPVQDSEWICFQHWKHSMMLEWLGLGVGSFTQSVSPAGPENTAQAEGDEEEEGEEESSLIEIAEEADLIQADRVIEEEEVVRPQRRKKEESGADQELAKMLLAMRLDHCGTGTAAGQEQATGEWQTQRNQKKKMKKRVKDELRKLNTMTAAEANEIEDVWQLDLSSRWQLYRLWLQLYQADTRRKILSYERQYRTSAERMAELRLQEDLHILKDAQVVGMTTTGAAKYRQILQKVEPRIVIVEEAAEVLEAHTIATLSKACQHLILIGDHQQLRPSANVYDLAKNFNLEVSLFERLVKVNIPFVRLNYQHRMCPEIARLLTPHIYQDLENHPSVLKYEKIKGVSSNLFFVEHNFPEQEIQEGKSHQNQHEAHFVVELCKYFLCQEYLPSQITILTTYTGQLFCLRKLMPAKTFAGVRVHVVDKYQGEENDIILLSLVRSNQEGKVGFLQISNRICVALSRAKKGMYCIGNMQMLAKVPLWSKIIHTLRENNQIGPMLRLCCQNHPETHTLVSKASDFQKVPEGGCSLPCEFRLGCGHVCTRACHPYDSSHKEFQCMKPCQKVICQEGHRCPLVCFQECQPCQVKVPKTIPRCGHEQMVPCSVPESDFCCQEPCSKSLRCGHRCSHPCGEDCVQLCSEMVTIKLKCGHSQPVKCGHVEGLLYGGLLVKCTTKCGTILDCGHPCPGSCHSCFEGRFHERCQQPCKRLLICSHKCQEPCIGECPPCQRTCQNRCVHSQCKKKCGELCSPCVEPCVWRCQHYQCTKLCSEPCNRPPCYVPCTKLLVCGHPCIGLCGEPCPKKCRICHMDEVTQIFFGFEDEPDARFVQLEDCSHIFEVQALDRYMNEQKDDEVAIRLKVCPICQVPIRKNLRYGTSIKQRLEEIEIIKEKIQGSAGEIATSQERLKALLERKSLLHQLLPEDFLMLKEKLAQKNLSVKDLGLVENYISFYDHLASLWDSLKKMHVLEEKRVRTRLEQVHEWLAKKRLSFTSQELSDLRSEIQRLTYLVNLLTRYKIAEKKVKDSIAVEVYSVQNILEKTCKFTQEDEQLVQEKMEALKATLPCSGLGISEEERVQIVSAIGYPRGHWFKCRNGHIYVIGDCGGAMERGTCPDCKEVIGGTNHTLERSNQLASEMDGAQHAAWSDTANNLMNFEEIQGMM
Sequence of UniProt Q9NUD5 (Q9NUD5 whole entry, looked up): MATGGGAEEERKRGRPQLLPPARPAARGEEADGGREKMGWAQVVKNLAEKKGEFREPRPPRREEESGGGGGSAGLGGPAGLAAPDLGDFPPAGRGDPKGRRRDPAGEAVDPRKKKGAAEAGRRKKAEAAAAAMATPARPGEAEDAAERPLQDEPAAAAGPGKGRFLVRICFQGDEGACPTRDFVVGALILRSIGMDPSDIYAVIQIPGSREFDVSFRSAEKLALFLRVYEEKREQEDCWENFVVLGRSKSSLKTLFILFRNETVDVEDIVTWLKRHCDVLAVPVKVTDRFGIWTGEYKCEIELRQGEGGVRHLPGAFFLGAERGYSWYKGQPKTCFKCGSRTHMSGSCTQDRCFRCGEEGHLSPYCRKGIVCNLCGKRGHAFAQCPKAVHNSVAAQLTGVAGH
Sequence of UniProt Q5T4F4 (Q5T4F4 whole entry): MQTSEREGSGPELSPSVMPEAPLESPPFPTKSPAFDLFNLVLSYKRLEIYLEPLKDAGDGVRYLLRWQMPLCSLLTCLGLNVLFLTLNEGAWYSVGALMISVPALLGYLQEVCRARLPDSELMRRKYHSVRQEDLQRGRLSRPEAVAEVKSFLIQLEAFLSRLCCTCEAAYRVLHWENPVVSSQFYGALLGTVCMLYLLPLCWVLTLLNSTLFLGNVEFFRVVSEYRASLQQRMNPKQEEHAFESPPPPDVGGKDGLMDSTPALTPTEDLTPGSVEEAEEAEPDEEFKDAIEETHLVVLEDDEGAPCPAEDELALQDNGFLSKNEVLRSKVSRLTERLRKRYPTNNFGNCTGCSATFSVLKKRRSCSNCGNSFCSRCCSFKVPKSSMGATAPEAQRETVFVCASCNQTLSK
Sequence of UniProt Q9ULU4 (Q9ULU4 whole entry, looked up): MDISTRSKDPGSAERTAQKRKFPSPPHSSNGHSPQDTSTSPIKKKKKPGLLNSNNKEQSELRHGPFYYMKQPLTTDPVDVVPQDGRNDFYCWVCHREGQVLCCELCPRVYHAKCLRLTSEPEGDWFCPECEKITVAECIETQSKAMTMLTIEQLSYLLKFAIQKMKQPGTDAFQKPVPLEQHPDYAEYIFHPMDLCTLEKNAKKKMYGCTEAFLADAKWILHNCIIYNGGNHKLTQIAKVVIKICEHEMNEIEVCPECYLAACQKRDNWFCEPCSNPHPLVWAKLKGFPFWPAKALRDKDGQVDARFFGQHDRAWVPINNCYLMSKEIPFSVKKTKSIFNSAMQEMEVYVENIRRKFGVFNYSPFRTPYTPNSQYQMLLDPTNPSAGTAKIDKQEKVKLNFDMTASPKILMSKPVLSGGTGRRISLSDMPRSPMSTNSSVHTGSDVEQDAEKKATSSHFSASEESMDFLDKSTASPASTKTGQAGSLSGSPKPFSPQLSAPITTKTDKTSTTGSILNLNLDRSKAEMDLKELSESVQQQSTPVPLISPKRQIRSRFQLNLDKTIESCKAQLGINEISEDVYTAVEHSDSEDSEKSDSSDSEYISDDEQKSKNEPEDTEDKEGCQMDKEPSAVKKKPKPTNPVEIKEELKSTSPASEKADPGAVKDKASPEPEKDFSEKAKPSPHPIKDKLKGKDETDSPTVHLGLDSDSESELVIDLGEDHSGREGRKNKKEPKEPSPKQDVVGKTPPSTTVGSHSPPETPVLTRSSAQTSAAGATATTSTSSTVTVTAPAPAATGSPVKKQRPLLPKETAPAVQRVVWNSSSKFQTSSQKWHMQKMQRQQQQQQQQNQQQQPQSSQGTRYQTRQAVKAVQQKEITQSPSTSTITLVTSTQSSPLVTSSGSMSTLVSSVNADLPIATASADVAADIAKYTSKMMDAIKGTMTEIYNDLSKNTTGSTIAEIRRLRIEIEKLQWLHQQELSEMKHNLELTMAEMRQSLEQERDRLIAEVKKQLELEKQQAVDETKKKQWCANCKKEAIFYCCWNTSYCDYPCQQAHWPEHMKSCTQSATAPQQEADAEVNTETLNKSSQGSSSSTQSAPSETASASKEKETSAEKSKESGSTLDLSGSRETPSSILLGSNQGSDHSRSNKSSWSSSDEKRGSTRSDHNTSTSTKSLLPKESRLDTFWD
Sequence of UniProt O43670 (O43670 whole entry, looked up): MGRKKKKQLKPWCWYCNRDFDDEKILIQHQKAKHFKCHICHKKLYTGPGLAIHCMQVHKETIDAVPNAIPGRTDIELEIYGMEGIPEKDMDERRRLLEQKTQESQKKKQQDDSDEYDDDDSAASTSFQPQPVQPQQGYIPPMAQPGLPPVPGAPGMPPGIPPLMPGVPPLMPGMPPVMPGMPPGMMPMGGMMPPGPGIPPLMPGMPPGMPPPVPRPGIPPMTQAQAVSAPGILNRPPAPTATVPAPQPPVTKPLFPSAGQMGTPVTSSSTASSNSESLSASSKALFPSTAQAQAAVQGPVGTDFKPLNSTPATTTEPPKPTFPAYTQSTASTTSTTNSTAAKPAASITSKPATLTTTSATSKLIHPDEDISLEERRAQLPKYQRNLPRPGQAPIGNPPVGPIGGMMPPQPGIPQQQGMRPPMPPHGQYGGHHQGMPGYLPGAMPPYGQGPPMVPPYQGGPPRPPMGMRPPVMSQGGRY

Target	probe-labelled cysteine peptide fold change (10 µM)	probe-labelled cysteine peptide fold change (50 µM)
ZNF207_O43670_54_KLYTGPGLAIHCMQVHK (UniProt O43670)	-0.6	-0.388
XRN2_Q9H0D6_736_FSLDEEAILPDQIVCSPVPMLR (UniProt Q9H0D6)	0.234	0.0197
XRN1_Q8IZH2_16_YPCLSEVVK (UniProt Q8IZH2)	0.0639	0.0149
ZCCHC3_Q9NUD5_238_REQEDCWENFVVLGR (UniProt Q9NUD5)	0.192	0.112
ZBTB7A_O95365_34_TQGLLCDVVILVEGR (UniProt O95365)	0.149	-0.0545
ZW10_O43264_650_LGIVWQDVLPVNIYCK (UniProt O43264)	0.0783	0.0695
ZNF280D_Q6N043_323_CFSCLK (UniProt Q6N043)	0.0838	0.233
ZW10_O43264_568_LAPILCDGTATFVDLVPGFR (UniProt O43264)	0.117	0.00333
ZNF691_Q5VV52_230_THLEPAPYICCECGK (UniProt Q5VV52)	-0.272	-0.8
XRN2_Q9H0D6_296_HDELADSLPCAEGEFIFLR (UniProt Q9H0D6)	0.409	-0.0107
ZW10_O43264_588_LGTECFLAQMR (UniProt O43264)	0.647	0.508
YWHAH_Q04917_97_ELETVCNDVLSLLDK (UniProt Q04917)	-0.1	-0.178
ZNF417_Q8TAU3_56_DVMLENLALISSLGCWCGSK<|>ZNF587_Q96SQ5_56_DVMLENLALISSLGCWCGSK (UniProt Q96SQ5+Q8TAU3)	0.112	0.104
ZFAND1_Q8TCF1_64_LKTDQHTSYPCSFK (UniProt Q8TCF1)	-0.0624	-0.388
ZNFX1_Q9P2E3_1416_CGHVEGLLYGGLLVK (UniProt Q9P2E3)	-0.0464	-0.153
YES1_P07947_255_LTTVCPTVKPQTQGLAK (UniProt P07947)	-0.0129	-0.34
YES1_P07947_42_YRPENTPEPVSTSVSHYGAEPTTVSPCPSSSAK (UniProt P07947)	-0.0245	-0.239
ZMYND8_Q9ULU4_106_EGQVLCCELCPR (UniProt Q9ULU4)	0.247	0.0715
ZNF687_Q8N1G0_576_CSLLLHAR (UniProt Q8N1G0)	0.101	0.0491
ZFYVE27_Q5T4F4_353_RYPTNNFGNCTGCSATFSVLK (UniProt Q5T4F4)	-0.247	-0.0647
XRN2_Q9H0D6_296_GKHDELADSLPCAEGEFIFLR (UniProt Q9H0D6)	0.0997	-0.0177
ZNF710_Q8N1W2_91_ALEEPAEEEVLEVEAACEK (UniProt Q8N1W2)	0.158	-0.171
ZNF316_A6NFI3_861_CADCGR (UniProt A6NFI3)	0.139	0.163
